About 83,000 compounds went through this panel and 20% of them were active in at least one assay; those are over-represented in the sample as a whole.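 Note: values are percent growth. 100 is the growth of untreated cells, values between 100 and 0 indicate rising inhibition; between -100 and 0 indicates cell death.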 Values without a mark were called inactive. Active and inactive are the calls of the source. How the source made its calls: active means growth percent below 10; inactive means the rest.

What all share (assay): NCI-60 one-dose screen, 48 h (100 = growth as untreated, 0 = no growth, -100 = all killed)
What all share (conditions): 10 µM unless noted

The subject of assay [1] is HCT-15 colon.
Assay [2] deals with HT29 colon.
For assay [3], the system named is SNB-75 CNS.
Assay [4] deals with SNB-19 CNS.
In assay [5] the test system is U251 CNS.
The test system of assay [6] is PC-3 prostate.
In assay [7] the test system is SK-MEL-5 melanoma.
In assay [8] the test system is UACC-62 melanoma.
In assay [9] the test system is LOX IMVI melanoma.
The test system of assay [10] is SK-MEL-28 melanoma.
Assay [11] deals with SK-MEL-2 melanoma.
Assay [12] relates to EKVX NSCLC.
The subject of assay [13] is UO-31 renal.
Assay [14] deals with TK-10 renal.
The test system of assay [15] is ACHN renal.
Assay [16] concerns CAKI-1 renal.
Assay [17] concerns A498 renal.
Assay [18] has as its system CCRF-CEM leukemia.
The test system of assay [19] is MOLT-4 leukemia.
Assay [20] concerns SN12C renal.

As for `COC(=O)c1[nH]nc2c1C1(C(=O)N(C)c3ccccc31)C(C#N)=C(N)O2` (centres undefined), the growth is 101% in assay [1]; 104% in [2]; 91.5% in [3]; 101% in assay [4]; 105% in [5]; 91% in assay [6]. For the same compound, the growth is 99.4% in assay [7]; 96.1% in assay [8]; 97% in assay [9]; 105% in [10]; 105% in [11]; 99.3% in [12]. Besides, the growth was 79.7% in assay [13]; 102% in assay [14]; 97.9% in assay [15]; 91.1% in assay [16]; 90.2% in [17]; 109% in assay [18]. Besides, the growth in assay [19] was 112%.
With `CCC(NC(c1cc2cccc3ccc4cccc1c4c32)c1nnnn1C(C)(C)C)C1CCCCC1` (centres undefined), the growth in [1] was 38.4%; in assay [2], 69.4%; in [3] it was 75.6%; in assay [4], 68.9%; in assay [5], 53.8%; in assay [6], 45.8%. Moreover, the growth in assay [7] was 6.39% (active); in assay [8] it was 49.6%; in assay [9] it was 47.6%; in assay [10], 80.3%; in assay [12] it was 92.1%; in assay [20], 80.8%. The growth was 72.1% in assay [13]; 80.6% in [14]; 54.5% in assay [15]; 63.1% in assay [16]; 58.1% in assay [18].
Turning to `Cc1cccc(/C=C/C(=O)Nc2ncc(Cc3cccc(C)c3)s2)c1`, the growth in assay [1] is 17.5%; in assay [2], 2.82% (active); in assay [3], 8.11% (active); in [4], 47.2%; in [5], 22.1%; in assay [6] it was 13%. The growth is -19% (active) in assay [7]; 14.8% in assay [8]; 23.3% in [9]; 49.8% in assay [10]; 36.8% in assay [12]; 38.5% in assay [20]. The growth in assay [13] was 35.4%; in assay [14] it was 54.6%; in assay [15] it was 42.1%; in assay [16], 25.3%; in assay [18], 9.99% (active).
On to `NS(=O)(=O)c1ccc(Nc2nc(N/N=C/c3ccccn3)nc(Nc3ccccc3)n2)cc1`, for which the growth in assay [1] was 17.6%; in assay [2], 6.29% (active); in assay [3] it was -25.4% (active); in assay [4], 9.62% (active); in assay [5], -55.2% (active); in [6], -7.87% (active). The growth is -84.8% (active) in assay [7]; -49.3% (active) in assay [8]; -43.7% (active) in [9]; -64.3% (active) in assay [10]; -82% (active) in assay [11]; 13.3% in assay [12]. Further, the growth was 17.4% in assay [13]; 2.56% (active) in [14]; 17.5% in assay [15]; -25.3% (active) in assay [16]; -67.6% (active) in assay [17]; 5.99% (active) in assay [18]. Also, in assay [19], the growth was 3.13% (active).
With `CCN1CCN(C(=O)[C@]23CCC(C)(C)C[C@H]2C2=CC[C@@H]4[C@@]5(C)Cc6c([nH]c7ccccc67)C(C)(C)[C@@H]5CC[C@@]4(C)[C@]2(C)CC3)CC1`, the growth in [1] was 79.6%; in assay [2] it was 88.3%; in [3], 87.3%; in assay [4] it was 91.9%; in assay [5], 83.1%; in [6], 75.3%. The growth in [7] is 97.3%; in assay [8] it was 94.8%; in assay [9] it was 76%; in [10], 95.5%; in assay [11], 104%; in assay [12], 90%. Moreover, the growth in assay [13] is 75.8%; in assay [14] it was 119%; in [15], 85%; in [16] it was 65%; in assay [17], 97.5%; in assay [18] it was 80%.
Turning to `CS(=O)(=O)Nc1cc(-c2ccc3ncc(C#N)c(NCc4ccccc4O)c3c2)cnc1Cl`, the growth was 8.71% (active) in [1]; 15.5% in [2]; 32.3% in assay [3]; 11.9% in assay [4]; 13.6% in assay [5]; 9.68% (active) in assay [6]. The growth in [7] is -90.3% (active); in assay [8] it was -25.3% (active); in assay [9], -34.5% (active); in assay [10], 5.12% (active); in assay [11], -38.3% (active); in [12], 4.89% (active). The growth in assay [13] is 3.5% (active); in [14], -6.17% (active); in [15], 12.4%; in assay [16] it was -1.29% (active); in assay [17], -41% (active); in assay [18] it was 19.9%. Moreover, the growth in assay [19] is -0.509% (active).
For `N#C/C(=C\c1ccc(-c2ccc(Cl)cc2Cl)o1)c1ccc(F)cc1`, the growth was 94.5% in assay [1]; 96.4% in assay [2]; 77.6% in [3]; 96.7% in assay [4]; 98.5% in assay [5]; 87.8% in [6]. The growth in [7] is 95.7%; in assay [8], 71.2%; in assay [9], 87.6%; in assay [10], 102%; in assay [12], 87.4%; in assay [20] it was 98.6%. Further, the growth in assay [13] is 81.5%; in [14], 138%; in assay [15], 89.9%; in assay [16], 68.8%; in assay [18], 93.7%.
Regarding `COc1ccc(-c2nc3cc(Cl)c(Cl)cc3n2CC(=O)N=Nc2c(O)[nH]c3ccc(OC)cc23)cc1`, the growth in assay [1] was 43.7%; in assay [2], 55.2%; in assay [3], 65.3%; in assay [4], 80%; in assay [5], 77.8%; in assay [6], 63.8%. Further, the growth in assay [7] is 61.2%; in [8], 53.4%; in assay [9], 7.13% (active); in assay [10], 48.6%; in assay [12], 62.9%; in assay [20], 49.7%. The growth in assay [13] is 69.9%; in [14] it was 97.3%; in assay [15], 43.5%; in assay [16], 59.4%; in [18], 61.6%; in [19], 78.7%.

Values taken from PubChem BioAssay (NCI).
